# PubChem BioAssay AID1974 (The Scripps Research Institute Molecular Screening Center, 2009)
# Several values for one entry are separate records, joined by “and”; a condition that tells them apart may be missing. Equal entries are not always repeated. The campaign covered roughly 300,000 compounds. About 3,200 (1.1%) were called active. This is one part of a sample in which actives are shown more often than they occur. Values without a mark were called inactive.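 Rule for the calls: active = inhibition above the campaign mean inhibition plus 3 SD (cut at about 35% in these data); inactive = the rest.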
# Molecular target: Glutathione S-transferase omega-1 (Homo sapiens) (UniProt P78417)
# Experiment: human GSTO1 enzyme inhibition – biochemical, fluorescence polarization, counter-screen for RBBP9 inhibitor project, primary screen (AID 1974);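 note: 0% = GSTO1-1 with DMSO and 100% = wells lacking GSTO1-1 enzyme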
# Conditions: recombinant GSTO1, activity-based probe fluorescence polarization; at 5.96 µM; stronger effect = higher value
# Glutathione S-transferase omega-1 (Homo sapiens), sequence (P78417 whole entry, looked up): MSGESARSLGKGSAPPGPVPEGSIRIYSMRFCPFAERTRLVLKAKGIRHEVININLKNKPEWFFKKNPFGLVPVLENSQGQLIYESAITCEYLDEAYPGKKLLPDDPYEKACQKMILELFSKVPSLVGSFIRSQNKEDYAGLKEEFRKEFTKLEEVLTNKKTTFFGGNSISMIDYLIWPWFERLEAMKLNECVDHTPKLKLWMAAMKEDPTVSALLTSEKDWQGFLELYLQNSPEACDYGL
row,SMILES,inhibition
1,CN1CCN(c2ccc(NC(=O)c3ccccc3)cc2)CC1,2.04%
2,O=C(Nc1cc(N2CCOCC2)ncn1)NC1(C(F)(F)F)Oc2ccc(Cl)cc2O1 (configuration not stated),57.4% (active)
3,CSc1nsc(SCC(=O)Nc2cc(C(=O)O)ccc2C)n1,-0.11%
4,CC1(C)CC(=O)c2ccc(O)cc2O1,8.19%
5,CC1C(=O)Nc2ccccc2N1C(=O)c1ccc(F)cc1F (configuration not stated),52.8% (active)
6,O=C(CN1C(=O)C2C3CCC(C3)C2C1=O)Oc1ccc2ccccc2c1 (configuration not stated),12.6%
7,Cn1c(-c2ccc(F)cc2)cc2onc(-c3ccccc3Cl)c2c1=O,2.68%
8,Cc1ccc(N(Cc2cc(=O)[nH]c3ccccc23)C(=O)CCl)cc1,80% (active)
9,O=S(=O)(ON(c1ccccc1)S(=O)(=O)c1ccccc1)c1ccccc1,-0.47%
10,CNC(=S)NNC(=O)c1oc2nc(-c3ccccc3)cc(-c3ccco3)c2c1N,3.57%
11,CC(C)Oc1ccc(C(CC(=O)N2CCOCC2)C(C)C)cc1 (configuration not stated),10.3%
12,O=C(O)c1[nH]c2ccccc2c1C(c1cccc(O)c1)c1c(C(=O)O)[nH]c2ccccc12,50.4% (active)
13,CC(OC(=O)CNC(=O)c1ccco1)C(=O)Nc1ccc(Cl)cn1 (configuration not stated),1.63%
14,CC1=CC(C)(C)Nc2ccc(OC(=O)C(Cc3ccccc3)N3C(=O)C4CCCCC4C3=O)cc21 (configuration not stated),18.1%
15,Cc1ccc(S(=O)(=O)C(C#N)c2nc3ccccc3nc2N2CCCC2)cc1C (configuration not stated),51.4% (active)
16,COc1cccc(NC(C)=[N+](C)CCNS(=O)(=O)c2ccc(Cl)cc2)c1,8.66%
17,COc1cccc(N2CC(NS(=O)(=O)c3cccs3)CC2=O)c1 (configuration not stated),7.08%
18,O=c1[nH]c2ccccc2n2c(-c3ccccc3)nnc12,69.1% (active)
19,Cc1cc(=O)[nH]c(SCc2ccc(Cl)cc2)n1,-4.37%
20,C/C(=N\NC(=O)CC(C)C)c1c(C(F)(F)F)[nH]n(-c2nc3ccccc3s2)c1=O,-27.6%
21,CCN1CC=C2C(C#N)=C(N)C(C#N)(C#N)[C@H](c3ccoc3)[C@H]2C1,38% (active)
22,Cc1ccc(C(=O)N/N=C/c2cccc3ccccc23)cn1,0.98%

row,SMILES,inhibition
1,Nc1ccccc1/C=N\N=C/c1ccccc1N,8.02%
2,Cc1nn(C)c(C)c1NS(=O)(=O)c1ccc(OC(F)(F)F)cc1,5.1%
3,Cc1ccc(C)c(-c2nnc(NC(=O)CS(=O)(=O)c3ccccc3)o2)c1,9.44%
4,C/C(CCC(=O)OC[C@H]1O[C@H](C#Cc2ccccc2)C=C[C@@H]1Oc1ccc(C)cc1)=N\OC[C@@H](O)[C@H]1O[C@@H]2OC(C)(C)O[C@@H]2[C@H]1O,3.31%
5,O=C(Cc1ccccc1)Nc1cccc(NC(=O)c2ccccc2)c1,-4.68%
6,Cc1cc(C)cc(NC(=O)NCc2ccccn2)c1,0.33%
7,COc1ccc(-c2c(NC(=O)c3ccco3)oc3ccc(Cl)cc3c2=O)cc1,-7.76%
8,Cc1c(-c2cccc(Cl)c2)nc2ccccc2c1C(=O)OCC(=O)N(C)C1CCS(=O)(=O)C1 (configuration not stated),-6.81%
9,O=C(Cc1c[nH]c2ccccc12)OCCOC(=O)Cc1c[nH]c2ccccc12,-2.78%
10,Cc1ccc2occ(/C=N/NC(=O)c3ccccc3C)c(=O)c2c1,23.9%
11,Oc1c(C=Nc2cccc3nsnc23)ccc2ccccc12,64.1% (active)
12,O=C(Cc1c(Cl)cccc1Cl)NC1CC1,3.33%
13,CCCC1C(=O)N2C(N(C)C)=Nc3ccc(C)cc3N2C1=O (configuration not stated),-1.7%
14,O=C(Cc1ccc(Br)cc1)NCCN1CCOCC1,-0.16%
15,COC(=O)CCCC1=CC2=CC(=O)C(C)(OC(=O)c3cccs3)C(=O)C2=CN1CC1CC1 (configuration not stated),43.3% (active)
16,O=[N+]([O-])c1ccc(N/N=C2/CCCCC2c2ccccn2)c([N+](=O)[O-])c1 (configuration not stated),27.8%
17,CC(=O)CC[C@@H](C)O[C@@H]1OC(C)[C@H](O)CC1O (some centres not stated),-1.35%
18,COCCN1C=C2C(=O)C(C)(OC(=O)C3CCCC3)C(=O)C=C2C=C1c1ccsc1 (configuration not stated),45.6% (active)
19,Cc1cccc(NC(=O)c2ccc(S(=O)(=O)N(C)CC3CCCO3)cc2)c1C (configuration not stated),-5.06%
20,COc1cc(CC(=O)Nc2nc(-c3ccc(F)c(F)c3)cs2)cc(OC)c1OC,-6.41%
21,CCN1CCN(c2ccc(S(=O)(=O)N3CCCCC3)cc2NC(=O)c2cccc(NC(C)=O)c2)CC1,0.88%
22,O=C(O)Cc1csc(-c2cccc(Oc3ccccc3)c2)n1,2.72% and 8.12%

row,SMILES,inhibition
1,COc1ccc(NC(=O)CN(C)C(=O)c2cc(-c3ccc(C)o3)nc3ccccc23)cc1,5.17%
2,CCOC(=O)c1c(C)[nH]c(C(=O)OCC(=O)N2CCCC2=O)c1C,-4.82%
3,CO[C@@H]1[C@@H](OC(N)=O)[C@@H](O)C(Oc2ccc3c(O)c(NC(=O)c4ccc(O)c(CC=C(C)C)c4)c(=O)oc3c2C)OC1(C)C (some centres not stated),2.82%
4,COc1cccc(NC(=O)CSc2nnc(-c3cccnc3)o2)c1,-6.7%
5,CCCCCCSc1ccc([C@@H]2[C@@H]3C(=O)N(CC)C(=O)[C@@H]3[C@]3(C(=O)OC)CCCCN23)cc1OC,-5.28%
6,Oc1ccc2ccccc2c1N=Nc1nccs1,52% (active)
7,Cc1ccc(S(=O)(=O)N2[C@@H](c3ccccc3F)C(C(=O)O)=CC[C@H]2c2ccc(Cl)cc2)cc1,-60.4%
8,COc1ccc(NC(=O)CSc2nc3ccccc3c(=O)n2C)cc1,-2.78%
9,O=[N+]([O-])c1ccc(O)c(/C=N/Nc2ccccc2[N+](=O)[O-])c1,0.98%
10,Cc1ccc(NC(=O)CSc2cccc3cccnc23)c(C)c1,14.1%
11,Cc1ccc2c(c1)N(CC(=O)NCC1CCCO1)C(=O)CO2 (configuration not stated),-3.07%
12,CC(=O)c1c(C)[nH]c(C(=O)N2CCN(S(=O)(=O)c3ccc(F)c(F)c3)CC2)c1C,16.8%
13,CC(C)CC[n+]1ccn(C2=C([O-])c3ccccc3C(=O)/C2=N\S(=O)(=O)c2ccccc2)c1,70.8% (active)
14,Cc1nc2c(c(C)nn2-c2ccccc2)c(C)c1C,15.1%
15,Cc1cc(C)n2nc(C(=O)OC(C)C(=O)c3cc(C)c(C)cc3C)nc2n1 (configuration not stated),3.12%
16,O=C(CCN1C(=O)c2ccccc2C1=O)NCCN1CCOCC1,6.46%
17,Cc1nc2ncnn2c(C)c1CCC(=O)N1CCN(C(=O)c2ccco2)CC1,50.8% (active)
18,C#CCOCCOCCOCCNc1nc(N2CCN(C(=O)[C@H](CCCCN)n3cc(CCC(=O)O)nn3)CC2)nc(N2CCN(C(=O)[C@H](CCCCN)n3cc(CC(C)O)nn3)CC2)n1 (some centres not stated),5.45%
19,CCOC(=O)c1cnc(-c2ccccc2)nc1Oc1ccc(C)cc1,2.24%
20,Cc1ccc(S(=O)(=O)Nc2nc3ccccc3nc2N2CCc3ccccc3C2)cc1,0.1%
21,Cc1cc(Cl)c(S(=O)(=O)N(C)C)cc1OCC(N)=O,-3.27%
22,CC(NC(=O)c1ccccc1F)c1cccc2ccccc12 (configuration not stated),2.21%

row,SMILES,inhibition
1,COc1ccc(OC)c(Nc2nc(-c3ccc(O)c(O)c3)cs2)c1,57.3% (active)
2,COc1ccc(C(=O)Oc2ccc(-c3nnco3)cc2)cc1S(=O)(=O)N1CCOCC1,8.84%
3,CCOc1ccc(CCNC(=O)COC(=O)c2ccc(F)c(S(=O)(=O)N3CCOCC3)c2)cc1OCC,11.6%
4,CC(CCN1CCN=C1N(C)C)c1ccccc1 (configuration not stated),4.27%
5,NC(=O)C1CCN(C(=O)c2cn(-c3ccccc3)nc2-c2cccnc2)CC1,4.31%
6,Cc1ccsc1C(=O)N/N=C/c1ccc([N+](=O)[O-])cc1,0.47%
7,COc1ccc(C(C(=O)NC2CCCCC2)N(C(=O)CCl)c2ccccc2Cl)cc1 (configuration not stated),38.1% (active)
8,COc1ccc2c(c1)SC(C)CC2=O (configuration not stated),-1.85%
9,Cc1c(C)c2ccc(OCC(=O)N3CCC(C(=O)O)CC3)c(C)c2oc1=O,-1.66%
10,Cc1cc(NC(=O)C(C)N2C(=O)c3ccccc3S2(=O)=O)no1 (configuration not stated),12.5%
11,CC(C)c1ccc(S(=O)(=O)N2CCN(C(=O)CN3C(=O)NC(C)(c4ccccc4)C3=O)CC2)cc1 (configuration not stated),4.89%
12,COC1(C2=NCCN2)COc2ccccc2O1 (configuration not stated),10.3%
13,c1ccc(NCc2cccc3ccccc23)nc1,-6.32%
14,CC1(C)C/C(=N/Nc2ccc([N+](=O)[O-])cc2[N+](=O)[O-])C(C)(C)O1,-2.6%
15,COc1cc(NC(=O)CSC(=S)N2CCCC2)c(OC)cc1Cl,1.86%
16,Cn1c(NC(=O)c2ccccc2)nc2ccccc21,4.42%
17,CN(CC1CCCO1)S(=O)(=O)c1ccc(C(=O)Nc2ccc(F)cc2)cc1 (configuration not stated),2.1%
18,COc1cc(C(=O)NC2CCN(Cc3ccccc3)CC2)cc(Cl)c1OC(C)C,-0.77%
19,O=C1CCCN1C(=O)COc1ccc([N+](=O)[O-])cc1,-4.91%
20,COc1ccc(NC(=O)CSc2nnc(Cc3ccccc3)c(=O)n2N)cc1,36.1% (active)
21,CCC(C)Cn1c(O)cc2nn(-c3nc4ccccc4s3)c(=O)c-2c1C (configuration not stated),36% (active)
